# Only some compounds are listed: those with a hit (about 3.2% of all), similar ones and a draw of the others.
# HDAC3 inh: inhibitors of human histone deacetylase 3 | 0.15% of 320,000 active | recombinant HDAC3, fluorogenic peptide/trypsin coupled, fluorescence | inhibition, % at 8.3 µM | O15379 | AID 2718; in the data active means inhibition above about 26%, passing the limit was not always enough
# CHT PAM: human CHT allosteric activation. Q9GZV3. AID 488977. 0.49% of 310,000 active. B-score at 10 µM. CHT-expressing cells, membrane potential dye, choline EC20; hits give high values; LV-AA mutant CHT in HEK293 cells;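 active means initial fluorescence not abnormally high and integrated response B-score, plate-corrected, over 3 SD above library mean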
# CHT block: inhibits the human high affinity choline transporter | Q9GZV3 | CHT-expressing cells, membrane potential dye, choline response; hits give low values | B-score at 10 µM | 0.86% of 310,000 active | AID 488975;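 active means B-score over 3 SD under the library average, and starting fluorescence ratio not unusually high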;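 further: choline stimulus applied at its EC90 after an EC20 pre-addition; B-score computed on integrated fluorescence ratio after choline addition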
# ANO1 activ: activators or potentiators of mouse TMEM16A chloride channel; 0.3% of 340,000 active; Q8BHY3; AID 623877; B-score at 10 µM; HEK293 TMEM16A/YFP-H148Q/I152L, iodide quench fluorescence; hits give low values;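 active means fluorescence-ratio B-score plate-corrected deviation score at least 3 library SD below zero, with starting fluorescence score within 5 deviations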;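 further: channel opened by trigger with iodide after compound preincubation; score built on the fluorescence ratio of max minus min over baseline; more negative score means more quench and so TMEM16A activation or potentiation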
# ANO1 block: blocks the mouse calcium-activated chloride channel TMEM16A | Q8BHY3 | HEK293 TMEM16A/YFP iodide influx fluorescence, ionomycin | normalized B-score (activity score, 25-100; higher = stronger inhibition) at 10 µM | 1.2% of 310,000 active | AID 588511;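 active means ratio plate-corrected score three or more library SD toward inhibition, starting fluorescence score within five deviations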;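 further: score derived from kinetic fluorescence span divided by baseline fluorescence per well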
# PHOSPHO1 block: blocks human PHOSPHO1 phosphatase activity; inhibition, % at 13.3 µM; AID 1565; recombinant PHOSPHO1, absorbance phosphatase assay; 1.1% of 290,000 active; in the data active means inhibition above about 60%
# Target sequence (Q8TCT1 whole entry, looked up): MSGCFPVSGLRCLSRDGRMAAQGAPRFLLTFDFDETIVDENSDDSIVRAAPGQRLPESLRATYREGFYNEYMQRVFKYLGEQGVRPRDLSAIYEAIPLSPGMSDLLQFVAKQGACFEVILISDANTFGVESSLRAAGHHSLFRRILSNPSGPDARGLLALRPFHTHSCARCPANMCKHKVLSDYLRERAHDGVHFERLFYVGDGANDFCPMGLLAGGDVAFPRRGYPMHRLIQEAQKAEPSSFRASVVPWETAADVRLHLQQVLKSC
# CHT inh conf: human CHT inhibition, confirmatory screen; AID 493221; 70% of 2,400 active; shares compounds with CHT block; CHT-expressing cells, choline membrane potential dye; LV-to-AA substituted CHT, HEK293 cells; CHT activity remaining % of control (hits give low values), % at 10 µM;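 active means choline transporter activity left, mean of duplicates at 10 µM, below buffer-only control mean minus 3 SD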;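 further: depolarization triggered by choline at its EC90 following an EC20 pre-addition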
# HEK293 CHT ctr: CHT inhibitor counter-screen hit in parental HEK293 cells | shares compounds with CHT block | AID 493222 | membrane potential ratio readout (active if shifted either direction beyond buffer ±3SD; no single direction) at 10 µM | membrane potential dye, choline response; active = decrease or increase beyond buffer ±3SD | 4% of 2,400 active;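 further: parental cells lack the transporter so any hit is non-specific; ratio is peak minus trough fluorescence over baseline after EC90 choline challenge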
# TMEM16A reconf: reconfirmed blocker of mouse TMEM16A calcium-activated chloride channel | shares compounds with ANO1 block | HEK293 TMEM16A/YFP-H148Q, iodide quench fluorescence; ionomycin added to raise cell calcium | inhibition, % at 10 µM | 39% of 2,300 active;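 active means mean duplicate percent inhibition, scaled so buffer wells are 0 and the reference blocker 100, over three buffer SD above buffer mean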
# TMEM16A Ca cntr: calcium mobilization counter-screen hit for TMEM16A inhibitor series; shares compounds with ANO1 block; 2% of 2,300 active; AID 652231; TMEM16A/YFP HEK293, Fluo4 calcium mobilization; calcium response (% of ionomycin), % at 10 µM;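 active means duplicate-averaged calcium signal over 20% of the ionomycin maximum, relative to buffer baseline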;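 further: each well's signal is peak minus trough fluorescence divided by its pre-addition baseline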
# Parental YFP cnt: acts in parental YFP-HEK293 cells lacking TMEM16A, counter-screen | 2,300 tested, under 10 active | YFP ratio F(max-min)/F0 at 10 µM | shares compounds with ANO1 block | AID 652233 | iodide YFP quench, ionomycin;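 active means yellow fluorescent protein signal ratio exceeding the buffer control mean by over 5 SD of those controls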;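 further: ratio is mean of duplicate wells from kinetic YFP trace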
# ClC-1 rat inh: selectivity of TMEM16A inhibitors: inhibition of rat ClC-1 chloride channel; shares compounds with ANO1 block; CHO ClC-1-YFP, iodide influx fluorescence quench; iodide control reads 0, buffer control 100; ratio percent, % at 10 µM; 2,300 tested, under 10 active;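 active means duplicate-mean ratio percent above the mean of iodide-only control wells, which defines zero, plus 5 of their SD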;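 further: higher percent means stronger block of ClC-1 iodide influx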
# Hits are given with their value; – = inactive; · = no result given.
SMILES,HDAC3 inh,CHT PAM,CHT block,ANO1 activ,ANO1 block,PHOSPHO1 block,CHT inh conf,HEK293 CHT ctr,TMEM16A reconf,TMEM16A Ca cntr,Parental YFP cnt,ClC-1 rat inh
C=CCn1c(NC(=O)c2ccccc2Cl)c(C#N)c2nc3ccccc3nc21,–,–,-5.8,–,100,–,–,–,54.5%,–,–,–
Cc1cccc(C(=O)Nc2sc(-c3ccccc3)cc2C(=O)O)c1,–,–,-6.3,–,25,–,53%,–,–,–,–,–
CN(Cc1ccccc1)C(=O)COC(=O)COc1ccc(Cl)cc1,–,·,·,–,·,·,·,·,·,·,·,·
Cc1cccc2cc(COC(=O)c3ccccc3)c(=O)[nH]c12,–,–,–,–,–,–,·,·,·,·,·,·
CCOC(=O)N1CCC(NC(=O)c2sc3nc4n(c(=O)c3c2C)CCCC4)CC1,–,–,–,–,–,–,·,·,·,·,·,·
O=S(=O)(Nc1nc2ccccc2s1)c1ccc(Br)s1,–,–,-7.12,–,100,–,69.4%,–,24.5%,–,–,–
CCCOc1ccc(C(=O)NNC(=S)NC(=O)c2ccco2)cc1,–,–,-7.95,–,100,–,54.3%,–,43.0%,62.0%,–,–
COc1ccccc1NS(=O)(=O)c1cc(C(=O)NCc2cccnc2)ccc1C,–,–,–,–,–,·,·,·,·,·,·,·
CCCCSc1nc(C)cc(C)c1S(=O)(=O)c1ccccc1C,–,–,-7.57,–,100,–,–,–,21.5%,–,–,–
Cc1ccc(C(=O)CNc2cccc([N+](=O)[O-])c2)cc1,–,–,–,–,–,–,·,·,·,·,·,·
CCC(Sc1ncnc2c1c(-c1ccccc1)cn2-c1ccc(OC)cc1)C(=O)OC (centres undefined),–,–,–,–,–,–,·,·,·,·,·,·
CC1CCN(C(=O)CSCC(=O)Nc2nc(-c3cccs3)cs2)CC1,–,–,-5.3,–,100,–,–,–,–,–,–,–
NC(=O)c1cc(Cc2ccccc2)sc1NC(=O)c1ccco1,–,–,–,–,–,–,·,·,·,·,·,·
O=C(c1ccccc1OC(F)F)N1CCN(S(=O)(=O)c2ccc3c(c2)OCCCO3)CC1,–,·,·,–,·,·,·,·,·,·,·,·
COc1ccc(N=c2sc3ccccc3n2C)cc1,–,–,–,–,–,–,·,·,·,·,·,·
Cc1ccc2c(c1)NC(=O)C(CC(=O)NCCCN1CCN(c3cc(C)ccc3C)CC1)O2 (centres undefined),–,–,–,–,–,–,·,·,·,·,·,·
O=C(CSCc1nc2ccccc2[nH]1)N1CCN(c2ccc(F)cc2)CC1,–,–,-5,–,25,–,–,–,20%,–,–,–
COC(=O)C1CCCCN1C(=O)c1cc(COc2cccc3cccnc23)on1 (centres undefined),–,–,–,–,–,–,·,·,·,·,·,·
CCC(=NC(C)c1ccccc1)c1c(O)n(C)c(=O)n(C)c1=O (centres undefined),–,–,-7.55,–,100,–,51.2%,–,22.0%,–,–,–
